Inconclusive results are not listed. Values without a mark were called inactive. Calls follow the shape of the dose curve; as a rule, active = well fitted cell-killing curve with a large enough effect; inconclusive = small, poorly fitted or top-dose-only effect; inactive = flat fitted curve, though single readings scatter.
assay: Cell Viability - LYMP2-013 (AID 970); details: LYMP2-013 lymphoblastoid cells viability; series mostly up to 92.2 µM; activity change, negative = cytotoxic: at the top concentration;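 also: 0% = DMSO only and full inhibition = tetraoctylammonium bromide control; nearly all actives have a fitted effect of over 55% in size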
Source text: NIH Chemical Genomics Center [NCGC]
NIH Molecular Libraries Screening Centers Network [MLSCN]
National Institutes of Environmental Health Sciences [NIEHS]
National Toxicology Program [NTP]
We have developed a 1536-well cell-based assay for quantitative high throughput screening (qHTS) against a number of cell lines to determine in vitro cytotoxicity of small molecules. This particular assay uses a human lymphoblastoid cell line (LYMP2-013) purchased from Coriell Institute for Medical Research.
NCGC Assay Protocol Summary:
The CellTiter-Glo luminescent cell viability assay (Promega) is a homogeneous method to measure the number of viable cells in culture. The end point readout of this assay is based on quantitation of intracellular ATP, an indicator of metabolic activity, using the luciferase reaction. Luciferase catalyzes the oxidation of beetle Luciferin to oxyluciferin and light in the presence of ATP. The luminescent signal is proportional to amount of ATP present.
Using the CellTiter-Glo luminescent cell viability assay, the amount of cellular ATP was measured in the lymphoblastoid cell line with complete culture medium following compound treatment for 24 hours. The assay was performed in opaque white Kalypsys 1536-well plates. In the screen, tetraoctylammonium bromide was used as positive control. Library compounds were measured for their ability to cause acute toxicity in the cell line, as reflected by a decrease in intracellular ATP levels, in a concentration-dependent manner. […] AC50 values were determined from concentration-response data modeled with the standard Hill equation.
qHTS protocol for CellTiter Glo lymphoblastoid cellular assay
[Step] [Parameter] [Value] [Description]
1. Reagent; 5 uL; 2500 lymphoblastoid cells/well
2. Time; 5 hr; 37 C incubation
4. Controls; 23 nL; Tetraoctylammonium bromide 6.4pM to 92 uM
5. Time; 24 hr; 37 C incubation
6. Reagent; 5 uL; CellTiter Glo reagent
7. Time; 30 min; Room Temperature
8. Detection; Luminescence; Viewlux plate reader
Keywords: cell viability, cytotoxicity, lymphoblastoid cell line, luminescence, NTPHTS, NTPHTS_NCGC, NIEHS, DSSTox, MLSMR, MLSCN, NIH Roadmap, qHTS, NCGC

Compound | activity change, negative = cytotoxic [%]
CCOCCO | -6.8
Cc1c(N)cccc1[N+](=O)[O-] | -0.207
C=CCCCC | -1.57
Oc1cccc(Nc2ccccc2)c1 | -3.23
ClC/C=C/CCl | -8.4
Cc1cccc(C(=O)O)c1[N+](=O)[O-] | -0.702
Cc1ccc(C(C)(C)C)cc1 | -4.64
CC1CCC2CC1C2(C)C (stereo not given) | -1.47
C=C(C)C(=O)OCCCCCCCCCC | -3.16
Nc1nc2ccccc2[nH]1 | -14.7
C=CC(=O)OCCCC | -4.99
CCC(O)C(C)(C)C (stereo not given) | -7.51
CC(C)N=C=NC(C)C | -2.25
C(=C/c1ccccc1)/c1ccccc1 | -8.13
C=C(C)C1CC=C(C)C(OC(C)=O)C1 (stereo not given) | -8.06
Cc1ccc(Cl)cc1 | -11.1
Cc1cc(C)cc(N)c1 | -6.34
CCN(Cc1ccccc1)c1ccccc1 | 0.05
Cc1cccc(Br)c1 | -8.68
CCCCC(CC)CNCC(CC)CCCC (stereo not given) | -7.13

Compound | activity change, negative = cytotoxic [%]
C=CCCC | -1.47
Cc1cc(C2(c3cc(C)c(O)cc3C)OS(=O)(=O)c3ccccc32)c(C)cc1O | -9.36
COC(=O)CC#N | -5.17
O=CNc1ccccc1 | -4.08
O=C(Cl)c1cccc([N+](=O)[O-])c1 | -0.658
CCNS(=O)(=O)c1ccc(C)cc1 | 2.99
ON=C1CCCCC1 | -12.1
C=C(C)C(=O)OCC(C)O (stereo not given) | -8.33
CCCCCNCCCCC | -5.84
C[C@@H]1CC2(OC3C[C@@]4(C)C5=CC[C@H]6C(C)(C)C(O[C@@H]7OC[C@@H](O)[C@H](O)[C@H]7O)CC[C@@]67C[C@@]57CC[C@]4(C)C31)OC(O)C1(C)OC21 (stereo not given in full) | -3.21
Nc1cccc([N+](=O)[O-])c1 | 1.09
CCC(C)=O | -4.85
C/C=C1\CC2C=CC1C2 (stereo not given) | 3.6
O=[N+]([O-])c1cccc(C(F)(F)F)c1 | -9.98
C=C(C)C(N)=O | 2.17
Nc1c(Cl)cc(Cl)cc1Cl | -11.1
CCC(C)(C)OC | -1.18
CC(=O)Nc1ccc(C)cc1 | -2.13
Cc1cccc(C(=O)O)c1 | -4.85
Nc1cccc2c(=O)[nH][nH]c(=O)c12 | -2.63

From PubChem BioAssay (NCATS)
